HPGD inh: inhibitors of human 15-hydroxyprostaglandin dehydrogenase (HPGD); P15428; purified HPGD, NADH fluorescence kinetic, PGE2 substrate; Potency, µM, inactives show at the highest dose activity change, negative = inhibition, usual class: inhibitors; actives 4.3% (n = 150,000); AID 894; active = well fitted inhibition curve with a large enough effect, not every such curve was filed as active; inconclusive = small, poorly fitted or top-dose-only effect, or another doubt; inactive = no such curve, though single readings can be large or run the other way; also: potency is read from the fitted curve at half-maximal effect
Target sequence (P15428 whole entry, looked up): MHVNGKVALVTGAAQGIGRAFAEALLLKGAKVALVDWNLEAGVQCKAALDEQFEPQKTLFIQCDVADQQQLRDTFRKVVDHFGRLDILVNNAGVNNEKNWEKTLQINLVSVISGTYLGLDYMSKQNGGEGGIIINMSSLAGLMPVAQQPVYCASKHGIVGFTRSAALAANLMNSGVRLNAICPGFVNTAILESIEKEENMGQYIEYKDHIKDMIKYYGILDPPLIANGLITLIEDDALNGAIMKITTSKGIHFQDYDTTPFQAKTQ
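20 nM HPGD preincubated 15 min at room temperature with compound in 50 mM Tris-HCl pH 8, 0.01% Tween 20. Started with 1 mM NAD+ and 30 uM prostaglandin E2; NADH fluorescence (360/450 nm) read 5 times over 30-s intervals, last minus first.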
IMPase cell inh: cell-permeable inhibitors of inositol monophosphatase (IMPase) | inhibition (IP1 accumulation), % at 46.1 µM | CHO-M1 cells, IP1 accumulation, HTRF TR-FRET ratio | AID 901 | P97697 | 120,000 tested, under 10 active; active = well fitted curve in the direction sought with a large enough effect in the signal ratio, not every such curve was filed as active; inconclusive = small, poorly fitted or top-dose-only effect, or a change in a side signal; inactive = no such curve, though single readings can be large or run the other way; the % refers to the signal ratio;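 also: cells stimulated with carbachol in lithium chloride buffer; plate controls were DMSO basal wells for no effect and reference inhibitor wells for full effect; higher means more IMPase inhibition seen as more IP1 and lower FRET ratio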
Target sequence (P97697 whole entry, looked up): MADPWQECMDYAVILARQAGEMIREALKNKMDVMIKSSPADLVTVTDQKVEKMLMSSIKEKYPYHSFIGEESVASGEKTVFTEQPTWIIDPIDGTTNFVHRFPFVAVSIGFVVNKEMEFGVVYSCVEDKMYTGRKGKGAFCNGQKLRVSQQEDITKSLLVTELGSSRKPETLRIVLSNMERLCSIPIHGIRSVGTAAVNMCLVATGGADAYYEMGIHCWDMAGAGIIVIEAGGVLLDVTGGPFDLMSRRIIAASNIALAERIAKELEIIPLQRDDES
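Carbachol-driven Gq signalling in CHO-M1 cells (2000/well) generates IP1. Compounds that block IMPase raise IP1 and so reduce the FRET signal from Eu-anti-IP1 and d2-IP1 after a 10 min room-temperature lysis.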
ALDH1A1 block: blocks purified human ALDH1A1 activity; P00352; Purified ALDH1A1, NADH fluorescence, propionaldehyde substrate; Potency, µM (top dose mostly 75.3 µM), for the others: at the top dose activity, negative = inhibition, usual class: inhibitors; actives 7.3% (n = 220,000); active = well fitted inhibition curve with a large enough effect, not every such curve was filed as active; inconclusive = small, poorly fitted or top-dose-only effect, or another doubt; inactive = no such curve, though single readings can be large or run the other way;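 also: potency is read from the fitted curve at half-maximal effect; plate controls were no enzyme wells and a reference inhibitor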
PNC assembly inh: inhibitors of perinucleolar compartment assembly. PC3M PTB-GFP, PNC prevalence imaging, 16 h; stronger effect = lower value. activity change (PNC), negative = inhibition, % at 10 µM. actives 3.1% (n = 140,000);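 active = readout at or below -70, meaning at least 70% loss of cells showing the perinucleolar compartment, a nuclear body marking cancer cells; inconclusive = readout between -30 and a set limit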;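 also: plate controls were DMSO wells for no effect and camptothecin positive control wells for full effect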
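Read-out is percentage of cells bearing a perinucleolar compartment, from automated 20x imaging of fixed, Hoechst-stained PC3M PTB-GFP cells. Cells were seeded 4 h, then exposed 16 h to compound (23 nl of library stock) in duplicate plates.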
NPSR antagonist: neuropeptide S receptor (human) antagonism, cAMP | Q6W5P4 | CHO-NPSR cells, cAMP TR-FRET, antagonist mode | Potency, µM (titrated, usually from 38.3 µM), without a hit: at the highest dose activity change, negative = inhibition, usual class: inhibitors | actives 1% (n = 220,000) | AID 1461; also: potency is read from the fitted curve at half-maximal effect; nearly all actives have a fitted effect of over 50% in size
IMPase Li inh: IMPase inhibition in cells with lithium potentiation; CHO-M1 cells, IP1 TR-FRET (IP-One), carbachol + lithium; Potency, µM (highest dose often 59.4 µM), for the others: top-dose activity, negative = IMPase inhibition, actives largely listed as inhibitors; actives 0.35% (n = 210,000);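 also: IP1 builds up when IMPase is blocked and the TR-FRET signal falls; potency is read from the fitted curve at half-maximal effect; plate controls were basal vehicle for no effect and high inhibitor control for full effect; nearly all actives have a fitted effect of over 50% in size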
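Lithium-sensitised IP1 accumulation assay; M1-expressing CHO cells treated 30 min at 37C with compound. Competitive antibody detection by time-resolved FRET followed a 10 min room-temperature lysis step.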
The depositor's hits bear a star; ? = inconclusive; . = not tested or not shown; [ ] = dose if it differs, or a comment. Most compounds without a hit are left out; they make up all but 11% or so of the library. Unless noted, calls follow the shape of the dose curve; as a rule, active = well fitted curve in the direction sought with a large enough effect; inconclusive = small, poorly fitted or top-dose-only effect, or another doubt; inactive = no such curve, though single readings can be large; an effect the other way counts as inactive or inconclusive. Unless noted, % is scaled to controls: 0 for no effect and ±100 for the full control effect.

SMILES	HPGD inh	IMPase cell inh	ALDH1A1 block	PNC assembly inh	NPSR antagonist	IMPase Li inh
COCCCNC(=O)/C(C#N)=C/c1ccc(F)cc1	.	.	?	.	6%	3%
CCOCc1cn(CC(=O)c2ccc([N+](=O)[O-])cc2)c(C)nc1=N	-3%	4	3%	30	2%[46.1 µM]	51%[38.3 µM]
Cc1sc(-n2c(C)cc(/C=C3\SC(=S)NC3=O)c2C)c(C#N)c1C	?	-18	12%	41	-19%[46.1 µM]	-10%[38.3 µM]
CCOc1ccc(N2CC(C(=O)NCCC3=CCCCC3)CC2=O)cc1 (stereo not drawn)	1%	7	?	8	-11%[46.1 µM]	9%[38.3 µM]
Cc1cc(C(=O)NCC(c2ccco2)N(C)C)no1 (stereo not drawn)	3%	2	1%	-93*	-5%[46.1 µM]	-1%
CC(=O)Nc1ccc(C2NC(=S)N(c3ccccc3C(F)(F)F)C(C)=C2C(=O)N2CCOCC2)cc1 (stereo not drawn)	.	.	?	.	4%	0%
O=C1C(Cl)=C(N2CCN(c3ccccc3[N+](=O)[O-])CC2)C(=O)c2ccccc21	-21%	.	7.1µM*	?	10µM*	33%
Cc1ccc(-c2csc3ncnc(NS(=O)(=O)c4ccc(Cl)cc4)c23)cc1	13%	3	?	17	-3%[46.1 µM]	-5%
CS(=O)(=O)c1ccc(C(=O)OCC(=O)NC23CC4CC(CC(C4)C2)C3)cc1[N+](=O)[O-]	3%	0	-2%	8	-23%	7%
CC(=O)N1N=C2/C(=C/c3ccccc3)CCCC2C1c1ccccc1 (stereo not drawn)	.	.	?	.	-10%	4%
N#CC1=C(N)OC2=C(C(=O)CC(c3ccccc3)C2)C1c1ccc2c(c1)OCO2 (stereo not drawn)	28µM*	.	11µM*	35	-21%	14%
COc1ccc2nc(NC(=O)CSc3nccc(C)n3)sc2c1	-23%	10	4%	13	-12%[46.1 µM]	9%[38.3 µM]
COc1ccc(C(=O)N2CCC[C@@]3(CCN(Cc4ccc(C#N)cc4)C3)C2)cc1	16µM*	.	?	.	.	5%
Cc1cc(C)n(-c2nc3ccccc3nc2N2CCN(S(=O)(=O)c3ccc4ccccc4c3)CC2)n1	?	-7	?	-20	-29%[46.1 µM]	15%[38.3 µM]
Cc1cccc(NC(=O)CN2NS(=O)(=O)c3ccccc3C2=O)c1	-13%	5	10µM*	?	-4%[46.1 µM]	24%[38.3 µM]
Cc1ccc(C(=O)OCC(=O)Nc2ccccc2)cc1NC(=O)c1ccco1	-7%	0	-4%	19	-15%[46.1 µM]	13%[38.3 µM]
COc1ccc(C(=O)NCC(=O)N=Nc2c(O)n(Cc3ccccc3)c3ccccc23)cc1OC	-6%	16	18µM*	-17	-16%	17%
CCc1cc2cc(C)c(C)cc2nc1SCC(=O)Nc1cc(C)on1	.	.	12%	.	-53%	?
COC(=O)c1ccc(CC(=O)c2nc3ccccc3s2)cc1	-8%	.	4%	-26	3%	2%
Cc1ccc(C(=O)CN(Cc2ccccc2)C2=NCCS2)cc1	-1%	1	20µM*	?	16%	10%
Cc1ccc(-c2nnc3n2N=C(c2ccccc2Br)CS3)cc1	22µM*	4	-6%	-9	?	14%[38.3 µM]
CCN(CC)S(=O)(=O)c1ccc(C(=O)NCc2n[nH]c(=S)n2-c2ccc(Cl)c(Cl)c2)cc1	.	.	1.4µM*	.	-6%	12%
CCOc1ccc(-n2c(C)nc3cc(C(=O)NCc4ccco4)ccc32)cc1	8.9µM*	2	?	65	-22%[46.1 µM]	-3%[38.3 µM]
C#Cc1ccc([C@H]2C=C(C(=O)O)O[C@@H](OCc3ccc(CO)cc3)C2)cc1	.	.	-20%	.	-15%	-4%
CCOC(=O)c1c(NC(=O)OC)sc(C(=O)N(CC)CC)c1C	28µM*	10	?	1	-24%[46.1 µM]	15%[38.3 µM]
CCC1=NC(c2ccc(OC)cc2OC)N(O)C1(C)C (stereo not drawn)	-11%	1	8.9µM*	13	-16%[46.1 µM]	8%[38.3 µM]
COc1ccccc1NC(=O)N1CCn2c(nc3ccccc32)C1	-2%	-6	8%	?	-4%[46.1 µM]	-6%[38.3 µM]
CCc1cc(SC#N)cc(C)c1NC(=O)CCl	16µM*	.	-4%	29	26%	22%
